The list is not random: actives were taken first. Their share in the collection is about 1.2%.
Glyco luc inh – increase of ERlucT glycosylation luciferase signal, primary screen, N-linked glycosylation inhibitor project, D54 ERlucT cells, luminescence, set 2; D54 ERlucT glycosylation luciferase reporter, 24 h; percent of 100 nM tunicamycin response; reporter increase, % at 12.5 µM; 0.23% of 360,000 active;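 active means mean luciferase reporter signal, scaled so untreated is 0 and the glycosylation-blocking control 100, at or above a set limit in every replicate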;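 further: luciferase carries N-glycosylation sites so blocking glycosylation raises the light; 0% = median of neutral control wells and 100% = median of 100 nM tunicamycin wells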
NSD2 HMT inh – NSD2 histone methyltransferase inhibitors, primary screen, biochemical, AlphaScreen, single concentration, set 2; Histone-lysine N-methyltransferase NSD2 (Homo sapiens), O96028; NSD2 peptide methylation, 120 min; inhibition, % at 12.5 µM; 0.54% of 310,000 active; AID 743445, 2014; in the data active means inhibition above about 50%
RAD54 inh – inhibitors of human RAD54 branch migration, primary screen, biochemical, fluorescence, single point | inhibition, % at 10.4 µM | RAD54 Holliday junction branch migration, FAM/BHQ fluorescence | 0.14% of 360,000 active | DNA repair and recombination protein RAD54-like (Homo sapiens), Q92698;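 active means mean normalized replicate activity at least 40 and at least half of replicates scoring 40 or more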;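 further: 0% = median of neutral control wells and 100% = median of positive control wells; inhibitors cause a drop in the FAM fluorescence signal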
RAD52 inh – RAD52 DNA annealing inhibitors, primary screen, biochemical, FRET, single point, set 2. inhibition, % at 18.7 µM. DNA repair protein RAD52 homolog (Homo sapiens), P43351. 0.46% of 360,000 active. AID 651710, 2012. recombinant RAD52 DNA annealing, FRET fluorescence;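 active means every replicate showing at least 50% inhibition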
Target sequence (P43351 whole entry, looked up): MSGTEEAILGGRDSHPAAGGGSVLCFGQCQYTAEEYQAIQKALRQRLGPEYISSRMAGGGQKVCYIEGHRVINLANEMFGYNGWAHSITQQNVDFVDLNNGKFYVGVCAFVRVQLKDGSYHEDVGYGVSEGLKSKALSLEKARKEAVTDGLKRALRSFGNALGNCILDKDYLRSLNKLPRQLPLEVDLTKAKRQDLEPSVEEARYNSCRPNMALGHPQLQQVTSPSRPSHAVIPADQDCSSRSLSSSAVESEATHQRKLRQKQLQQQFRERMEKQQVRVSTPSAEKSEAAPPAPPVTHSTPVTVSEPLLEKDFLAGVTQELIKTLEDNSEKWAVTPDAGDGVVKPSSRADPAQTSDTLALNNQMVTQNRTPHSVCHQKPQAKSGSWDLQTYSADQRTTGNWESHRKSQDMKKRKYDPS
Casp6 inh – human caspase-6 inhibitors, primary screen, biochemical, VEID-R110 fluorescence, single point, set 2 | 0.53% of 350,000 active | P55212 | inhibition, % at 12.5 µM | AID 686996, 2013 | purified caspase-6, Z-VEID-R110 cleavage fluorescence;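 active means mean inhibition across replicates at least about 35%, with every replicate also reaching that limit, limit read from the data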;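 further: 0% = median of neutral control wells and 100% = no fluorescence left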
Starred values were filed as active, the others as inactive; ? = inconclusive; . = not tested or not shown; ! = not confirmed by another sample.

SMILES	Glyco luc inh	NSD2 HMT inh	RAD54 inh	RAD52 inh	Casp6 inh
Cc1ccc(S(=O)(=O)Nc2ccc3c(c2)CC(=O)N([C@@H](C)CO)C[C@@H](C)[C@@H](CN(C)S(=O)(=O)c2ccc(F)cc2)O3)cc1	.	.	-1	.	.
Cc1ccccc1S(=O)(=O)N1[C@@H]2CNC[C@H]1C2c1ccc(/C=C/c2ccccc2)cc1 (stereo not given in full)	.	.	.	51*!	1
C[C@H](O)C#Cc1cnc2c(c1)C(=O)N([C@H](C)CO)C[C@H](C)[C@@H](CN(C)Cc1cncnc1)O2	.	.	-2	.	.
COc1ccc(Nc2ncnc3ccccc23)c(OC)c1	-2	.	6	.	.
CCCn1c(N)c(C(=O)CN2CCN(S(=O)(=O)c3cccc(Cl)c3)CC2)c(=O)[nH]c1=O	5	2	3	-15	41*
O=C(/C=C/c1ccc(O)c(O)c1)c1ccccc1O	6	62*	0	-48	19
COc1cc2c(cc1OC)C(c1cccs1)N(C(=O)c1ccncc1)CC2 (stereo not given)	?	-2	.	-10	7
O=C(Nc1cccc(-c2ccccc2)c1)N1CCN(C(=O)Nc2cccc(-c3ccccc3)c2)CC1	-1	1	-4	-6	39*
CCN(C(=O)COC(=O)CNC(=O)c1ccc2ccccc2c1)C1CCS(=O)(=O)C1 (stereo not given)	1	-8	.	-7	47*
Cc1cc(C)c2nc(N3C(=O)C(O)=C(C(=O)c4ccco4)C3c3ccco3)sc2c1 (stereo not given)	-3	0	-8	-31	68*
O=C(CSc1nc2nc(-c3cccs3)cc(C(F)(F)F)c2c(=O)[nH]1)C(F)(F)F	37*	.	-2	-6	4
C[C@H]1CN([C@@H](C)CO)C(=O)CCCn2cc(nn2)CO[C@H]1CN(C)S(=O)(=O)c1ccc(-n2cccn2)cc1	.	.	.	11	1
C[C@H](CO)N1C[C@H](C)[C@H](CN(C)C(=O)Nc2ccccc2)Oc2ccc(NC(=O)Nc3ccc4c(c3)OCO4)cc2C1=O	.	.	-2	.	.
O=C1C=C(Nc2ccccc2)c2ccccc2C1=O	-14	5	.	-15	97*
COC/C=C/C1=CC2=CC(=O)C(C)(OC(=O)C3CCCC3)C(=O)C2=CO1 (stereo not given)	3	.	-14	-25	36*
Cc1nnc(SCC(=O)N(C)C2CCCCC2)n1C	2	6	8	-12	55*
COc1ccc2nc(C)cc(N/N=C/c3ccc(F)cc3)c2c1	-23	.	8	6	0
COCCNC(=O)[C@@H]1[C@@H](CO)[C@@H]2Cn3c(ccc(-c4ccccc4)c3=O)[C@H]1N2C	.	.	0	-10	0
CCC(=O)N1CC(=O)N2[C@@H](CO)[C@@H](c3ccc(-c4ccc(C#N)cc4)cc3)[C@@H]2C1	.	.	.	-2	2
Cc1ccccc1NC(=O)c1ccc(Cl)c(NC(=O)c2ccco2)c1	.	1	.	.	.
COc1ccc(Cl)cc1S(=O)(=O)n1cnc2ccccc21	0	-1	-4	.	.
O=C(NNC(=O)c1ccccc1Br)c1ccc2nc[nH]c2c1	1	-4	-4	-23	47*
COc1ccccc1NC(=O)CCCCCN1C(=O)c2cccc([N+](=O)[O-])c2C1=O	0	1	-7	-4	1
Cc1ccc(-c2ccc(C3[C@H]4CNC[C@@H]3N4C(=O)Nc3ccccc3Cl)cc2)cc1 (stereo not given in full)	.	.	.	53*!	0
O=C(CSc1ncc(-c2ccccc2)n1CC1CCCO1)N1CCCCC1 (stereo not given)	-2	0	-1	.	.
SMILES	Glyco luc inh	NSD2 HMT inh	RAD54 inh	RAD52 inh	Casp6 inh
C[C@@H]1CN([C@H](C)CO)C(=O)c2cccc(NC(=O)Nc3ccc(C(F)(F)F)cc3)c2O[C@@H]1CN(C)CC1CCCCC1	.	.	8	57*	-2
C[C@H]1CN([C@@H](C)CO)S(=O)(=O)c2ccc(C#CC3CCCCC3)cc2O[C@H]1CN(C)C	.	.	11	53*	1
O=C1C=C(Nc2cccc3cccnc23)c2ccccc2C1=O	21	104*	-18	-29	29
O=C(CSc1nc(-c2ccccc2)c(-c2ccccc2)o1)Nc1nncs1	5	1	-1	.	.
CCOc1cccc(C(=O)Nc2cccc(-c3nnc(-c4ccc(C)cc4)o3)c2)c1	99*	5	10	.	.
COc1ccc(-c2ccc(/C=N/N3C(=O)C4C5C=CC(C6CC56)C4C3=O)o2)c([N+](=O)[O-])c1 (stereo not given)	2	5	.	.	.
C[C@H](NC(=O)[C@@H]1[C@@H](CO)[C@@H]2Cn3c(ccc(C4=CCCC4)c3=O)[C@H]1N2C(=O)C1CC1)c1ccccc1	.	.	.	0	0
CS(=O)(=O)C1=NSC2=NC(=O)/C(=C\c3cccn3-c3ccccc3Cl)C(=N)N21	0	30	.	-94	41*
CCN(CC)CCCN(Cc1cc2cc3c(cc2[nH]c1=O)OCO3)C(=O)Nc1ccccc1OC	-2	8	.	.	.
C[C@H]1CN([C@@H](C)CO)C(=O)c2cc(NC(=O)NC3CCCCC3)ccc2O[C@@H]1CN(C)S(=O)(=O)c1ccc(Cl)cc1	.	.	-8	-19	-2
CCNC(=O)C1CCCN(C(=O)c2ccccc2F)CC1 (stereo not given)	1	1	7	-4	-3
CN(C)c1ccc2c(c1)[C@H]1C[C@H](CC(=O)NCCN3CCCCC3)O[C@H](CO)[C@H]1O2	.	.	38	56*	-102
C[C@@H]1CN([C@@H](C)CO)C(=O)c2cc(NC(=O)CCCCCC(=O)Nc3ccccc3N)ccc2O[C@@H]1CN(C)C(=O)Nc1ccc2c(c1)OCO2	.	.	.	18	-1
COc1cc(-c2noc(C)c2/C=C/c2ccc(C(=O)O)cc2)cc(OC)c1OC	5	.	-8	-6	35*
OC[C@@H]1[C@H](c2ccc(C#Cc3cccnc3)cc2)[C@H]2CN(Cc3ccccc3F)CCCCN12	.	.	3	54*	-2
O=C(C[C@H]1C[C@H]2c3cc(NC(=O)Nc4ccccc4F)ccc3O[C@H]2[C@H](CO)O1)NC1CCCC1	.	.	-4	5	4
COc1ccc(NC(=O)N(C)C[C@@H]2OCCCC[C@@H](C)Oc3ccc(NS(=O)(=O)c4ccccc4)cc3C(=O)N([C@H](C)CO)C[C@@H]2C)cc1	.	.	3	85*	1

From PubChem
